The text below walks through data of PubChem BioAssay (Tox21).

Structures are written as SMILES. Results filed as inconclusive are left out. Where a call stands in place of a potency, no number is given. Unmarked numbers belong to inactive results. Active and inactive are the calls of the source. The call rests on the fitted dose curve.
Potency means the concentration at half of the fitted maximal effect.

The assay is described as follows: p53 small molecule agonists, cell-based qHTS assay with human liver microsomes (AID 1963577).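 On activation: p53 response element beta-lactamase reporter cells with liver microsomes plus NADPH.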 The settings on record: HCT-116 p53RE-bla with human liver microsomes, ratio, 16 h; series mostly up to 66 µM. From the text: National Center for Advancing Translational Sciences [NCATS]
Division of Preclinical Innovation [DPI]
U.S. Environmental Protection Agency [EPA]
National Institutes of Environmental Health Sciences [NIEHS]
National Toxicology Program [NTP]
U.S. Food and Drug Administration [FDA]
p53, a tumor suppressor protein, is activated following cellular insult, including DNA damage and other cellular stresses. The activation of p53 regulates cell fate by inducing DNA repair, cell cycle arrest, apoptosis, or cellular senescence. The activation of p53, therefore, is a good indicator of DNA damage and other cellular stresses. […] The activation of the reporter gene under culture conditions can be detected by fluorescence intensity.
Tox21 Assay Protocol Summary:
The p53RE-bla cells were dispensed at 4,000cells/3ul/well in 1536-well black-clear bottom plates. After the assay plates were incubated at 37 C, 5% CO2 incubator for 5 hours, 23 nL of compounds dissolved in DMSO, positive controls or DMSO only was transferred to the assay plate. Following compound addition, 3 uL of human liver microsomes (XenoTech, Kansas City, KS) at final concentration of 0.5 mg/mL and 1uL of Beta-Nicotinamide adenine dinucleotide 2-phosphate (NADPH) at final concentration of 0.5 mg/mL were transferred to the assay plate. The plates were incubated at 37 C for 16 hours. 1 uL of LiveBLAzer detection mixture was added to each well and the plates were incubated at room temperature in the dark for 2 h.
In general terms: In qHTS, concentration-response curves come from the screen itself.
On to `Clc1c(Cl)c(Cl)c(Cl)c(Cl)c1Cl`, for which the activation is -0.641% [at 5.99 µM].

For the molecule `O=C(Nc1ccccc1)Nc1cnns1`, the Potency result was “inactive”.

For `Clc1ccc(CO/N=C(\Cn2ccnc2)c2ccc(Cl)cc2Cl)c(Cl)c1`, the Potency entry is “inactive”.

With `COP(=S)(OC)Oc1c(Cl)cc(C)cc1Cl`, the Potency is 9.13 µM (active).

With `OC(Cn1cncn1)(c1ccc(F)cc1)c1ccccc1F` (stereo not given), the Potency entry was “inactive”.

With `CC(C)C(Nc1ccc(C(F)(F)F)cc1Cl)C(=O)OC(C#N)c1cccc(Oc2ccccc2)c1` (stereo not given), the Potency result is “inactive”.

Regarding `c1cncc([C@@H]2CCCCN2)c1`, the Potency result is “inactive”.

`O=C(N[C@H]1N=C(c2ccccc2F)c2cccc3c2N(CC3)C1=O)c1cc2ccccc2[nH]1`: the Potency result was “inactive”.

As to `COC1CC(=C(c2cccs2)c2cccs2)C[N+](C)(C)C1` (stereo not given), the Potency result is “inactive”.

Turning to `CC(=O)[O][Pb]([c]1ccccc1)([c]1ccccc1)[c]1ccccc1`, the Potency result is “inactive”.

Turning to `BrCC(Br)C1CCC(Br)C(Br)C1` (stereo not given), the Potency entry is “inactive”.

As for `CCCOCC(=Nc1ccc(Cl)cc1C(F)(F)F)n1ccnc1`, the Potency result was “inactive”.

In the case of `C[C@@H](Oc1ccc(Cl)cc1Cl)C(=O)O`, the Potency result is “inactive”.

Turning to `Cc1cc(SCc2sc(-c3ccc(C(F)(F)F)c(F)c3)nc2C)ccc1OCC(=O)O`, the Potency entry was “inactive”.

With `C[C@H]1[C@@H]2Cc3ccc(O)cc3[C@@]1(C)CCN2C`, the Potency entry is “inactive”.

Turning to `CC[C@H]1C[C@H]2[C@@H]3CCC4=CC(=O)CC[C@@H]4[C@H]3CC[C@]2(C)[C@H]1O`, the Potency entry was “inactive”.

In the case of `ClC1=C(Cl)[C@]2(Cl)[C@@H]3[C@@H](Cl)[C@H]4O[C@H]4[C@@H]3C1(Cl)C2(Cl)Cl`, the Potency entry is “inactive”.

With `O=S1(=O)OC(c2cc(Br)c(O)c(Br)c2)(c2cc(Br)c(O)c(Br)c2)c2ccccc21`, the Potency result was “inactive”.

Take `CC[C@@H](CO)NC(=O)[C@@H]1C=C2c3cccc4c3c(cn4C)C[C@H]2N(C)C1`: the Potency entry was “inactive”.

For the molecule `CN1[C@@H]2CC[C@H]1CC(O)C2` (stereo not given in full), the Potency result was “inactive”.

As for `CC[C@@H](CO)NC(=O)[C@@H]1C=C2c3cccc4[nH]cc(c34)C[C@H]2N(C)C1`, the Potency result is “inactive”.

For the molecule `CCCCCCCCCC(=O)O[C@H]1CC[C@H]2[C@@H]3CCC4=CC(=O)CC[C@@H]4[C@H]3CC[C@]12C`, the Potency result is “inactive”.

As to `COc1ccc(-c2ccccc2)cc1NNC(=O)OC(C)C`, the Potency result was “inactive”.

On to `CCN(CC)c1c([N+](=O)[O-])cc(C(F)(F)F)c(N)c1[N+](=O)[O-]`, for which the Potency result is “inactive”.

As for `Cc1ccccc1`, the Potency result was “inactive”.

On to `C=C(Cl)CSC(=S)N(CC)CC`, for which the Potency result was “inactive”.

For the molecule `O=C(Nc1ccc2[nH]ccc2c1)c1cc2cc(F)ccc2n1Cc1cccc(F)c1`, the Potency result was “inactive”.

`COC(=O)C1(O)c2ccccc2-c2ccccc21`: the Potency result is “inactive”.

Turning to `OC(c1ccc(F)cc1)(c1cncnc1)c1ccccc1Cl` (stereo not given), the Potency entry is “inactive”.

With `C=CCC1([C@H](C)CCC)C(=O)NC(=O)NC1=O`, the Potency result is “inactive”.

Turning to `CCC[CH2][Sn]([CH2]CCC)([CH2]CCC)[O][Sn]([CH2]CCC)([CH2]CCC)[CH2]CCC`, the activation was -15.1% [at 5.99 µM].

For `Nc1nc(N)nc(N)n1`, the Potency entry was “inactive”.

For `O=c1[nH]c(Cl)c(Cl)cc1Cl`, the Potency result was “inactive”.

Consider `N#Cc1ccc(N(CC(N)=O)CC(F)(F)F)cc1C(F)(F)F`, for which the Potency entry was “inactive”.

Consider `CCCCCCCCCCCCCCC(Br)C(=O)O` (stereo not given), for which the Potency entry was “inactive”.

For `O=C(O)c1cc(I)cc(I)c1I`, the Potency result is “inactive”.

On to `CC(C)N(C(=O)SC/C(Cl)=C/Cl)C(C)C`, for which the Potency result was “inactive”.

On to `O=c1[nH]c2ccccc2n1C1CCNCC1`, for which the Potency result is “inactive”.

In the case of `CCC1COC(Cn2cncn2)(c2ccc(Cl)cc2Cl)O1` (stereo not given), the Potency entry is “inactive”.

For `COc1ccc2c(C(=O)c3ccc(Cl)cc3)c(C)n(CC(=O)O)c2c1`, the Potency result is “inactive”.
